Screen size: about 39,000 compounds; about 500 (1.3%) were called active. What follows is part of a selection rich in actives, with near analogues and random picks from the rest.
What follows are compounds tested on S. aureus RN4220 (assay: growth inhibition call (relative growth <= 0.2)). Settings: 50 µM.
In the case of Cc1cccc(S(=O)(=O)N2C[C@H](O)COC[C@@H]3O[C@@H](CC(=O)NCc4ccc5c(c4)OCO5)CC[C@H]32)c1, the growth inhibition call is reported as “inactive”. For C[C@@H]1CCCCO[C@H](CN(C)CC2CC2)[C@H](C)CN([C@H](C)CO)C(=O)c2cc(NC(=O)Nc3ccc(C(F)(F)F)cc3)ccc2O1, the growth inhibition call was “active”. In the case of Cc1noc(C)c1S(=O)(=O)Nc1ccc2c(c1)CC(=O)N([C@H](C)CO)C[C@@H](C)[C@@H](CN(C)Cc1ccncc1)O2, the growth inhibition call is reported as “inactive”. With CC(C)=CCc1c2c(c3occ(-c4ccc(O)cc4)c(=O)c3c1O)C=CC(C)(C)O2 the growth inhibition call was “inactive”. For [N-]=[N+]=NCCOCCNC(=O)CCCOc1ccc(CS(=O)c2nnc(-c3ccc(F)cc3)o2)nc1 (configuration not stated), the growth inhibition call was “active”. In the case of CCCNC(=O)c1cc2c(c(-c3cccc(-c4ccc(F)cc4)c3)n1)[C@H](CCO)N([S@@](=O)C(C)(C)C)C2, the growth inhibition call is reported as “inactive”. For Cc1ccc(S(=O)(=O)N(C)C[C@@H]2OCCCC[C@@H](C)Oc3ccc(NC(=O)Nc4ccc(F)cc4)cc3C(=O)N([C@H](C)CO)C[C@H]2C)cc1, the growth inhibition call was “inactive”. For COCC(=O)Nc1ccc2c(c1)C(=O)N(C)[C@@H]1CC[C@@H](CC(=O)N3CCc4ccccc4C3)O[C@H]1CO2, the growth inhibition call was “inactive”. For COc1cc(F)c(F)c(Nc2ccc(I)cc2F)c1NS(=O)(=O)C1(C[C@H](O)CO)CC1, the growth inhibition call was “active”. For O=C(C[C@H]1C=C[C@H](NS(=O)(=O)c2ccc(F)cc2)[C@@H](CO)O1)N1CCC(Cc2ccccc2)CC1, the growth inhibition call was “inactive”. With O=C(N[C@H](c1ccc(Cl)cc1)c1ccccn1)C1CCN(CCOc2ccc(Cl)cc2Cl)CC1 the growth inhibition call was “active”. In the case of NCCCC[C@H](NC(=O)[C@@H]1CCCN1C(=O)[C@@H]1CSSC[C@H](N)C(=O)N[C@@H](Cc2ccccc2)C(=O)N[C@@H](Cc2ccccc2)C(=O)NC(CCC(N)=O)C(=O)N[C@@H](CC(N)=O)C(=O)N1)C(=O)NCC(N)=O (some centres not stated), the growth inhibition call is reported as “inactive”. For O=C(CCCCCNC(=O)OCc1ccc(CO[C@H]2C[C@@H](C3CCCCC3)C=C(C(=O)N3CCN(Cc4ccc5c(c4)OCO5)CC3)O2)cc1)NO, the growth inhibition call was “inactive”. With C[C@H](CO)N1C[C@H](C)[C@@H](CN(C)Cc2ccc3c(c2)OCO3)Oc2c(NS(=O)(=O)c3cn(C)cn3)cccc2C1=O the growth inhibition call was “inactive”. For Cc1ccc(S(=O)(=O)N(C)C[C@@H]2OCCCC[C@H](C)Oc3ccc(NC(=O)c4ccccc4)cc3C(=O)N([C@@H](C)CO)C[C@H]2C)cc1, the growth inhibition call was “inactive”. For CCN(CC)C(=S)SSC(=S)N(CC)CC, the growth inhibition call was “active”. For CC(=O)[C@]1(O)Cc2c(O)c3c(c(O)c2[C@@H](O[C@@H]2C[C@@H](N)[C@H](O)[C@@H](C)O2)C1)C(=O)c1c(O)cccc1C3=O, the growth inhibition call was “active”. C[C@@H]1CN([C@H](C)CO)S(=O)(=O)c2ccc(-c3cccnc3)cc2O[C@@H]1CN(C)C(=O)c1ccc2c(c1)OCO2 was tested, and the growth inhibition call was “inactive”. With COc1ccc(S(=O)(=O)N(C)C[C@@H]2Oc3c(NS(=O)(=O)c4ccc(C)cc4)cccc3C(=O)N([C@H](C)CO)C[C@@H]2C)cc1 the growth inhibition call was “inactive”. For Cc1ccc(S(=O)(=O)N(C)C[C@H]2OCCCC[C@@H](C)Oc3ccc(NC(=O)c4ccccc4)cc3C(=O)N([C@@H](C)CO)C[C@@H]2C)cc1, the growth inhibition call was “inactive”. With O=C(C[C@@H]1C=C[C@@H](NC(=O)Nc2ccc3c(c2)OCO3)[C@H](CO)O1)NCCCN1CCOCC1 the growth inhibition call was “inactive”. For O=C1C=CC(=O)N1, the growth inhibition call was “active”. C[C@H]1CN([C@@H](C)CO)C(=O)c2cc(C#Cc3ccc(F)cc3)cnc2O[C@@H]1CN(C)CC1CCOCC1 was tested, and the growth inhibition call was “inactive”. COc1ccccc1CNC(=O)C[C@@H]1CC[C@H]2[C@@H](COC[C@H](O)CN2C(=O)Nc2ccc(Cl)cc2)O1 was tested, and the growth inhibition call was “inactive”. In the case of Cc1cccnc1[C@@H](NC(=O)C1CCN(Cc2ccc(Cl)c(Cl)c2)CC1)c1ccc(Cl)cc1, the growth inhibition call is reported as “inactive”. With O=C(C[C@H]1C[C@@H]2c3cc(NS(=O)(=O)c4ccc(F)cc4)ccc3O[C@@H]2[C@@H](CO)O1)NC1CCCCC1 the growth inhibition call was “inactive”. COCCOC(=O)N1C(=O)[C@@]2(c3cc(C#Cc4ccc(OC)cc4)ccc31)[C@H](C(=O)N1CCN(c3ncccn3)CC1)[C@H]1C(=O)O[C@H](c3ccccc3)[C@H](c3ccccc3)N1[C@@H]2c1ccc(OCCO)cc1 was tested, and the growth inhibition call was “inactive”. For COc1ccc(S(=O)(=O)Nc2ccc3c(c2)C(=O)N([C@H](C)CO)C[C@@H](C)[C@@H](CN(C)Cc2ccccc2)OCCCC[C@@H](C)O3)cc1, the growth inhibition call was “inactive”. For COCCNC(=O)C[C@@H]1C[C@H]2c3cc(NS(C)(=O)=O)ccc3O[C@H]2[C@@H](CO)O1, the growth inhibition call was “inactive”. With Cc1c2oc3c(C)ccc(C(=O)N[C@@H]4C(=O)N[C@H](C(C)C)C(=O)N5CCC[C@H]5C(=O)N(C)CC(=O)N(C)[C@@H](C(C)C)C(=O)O[C@@H]4C)c3nc-2c(C(=O)N[C@@H]2C(=O)N[C@H](C(C)C)C(=O)N3CCC[C@H]3C(=O)N(C)CC(=O)N(C)[C@@H](C(C)C)C(=O)O[C@@H]2C)c(N)c1=O the growth inhibition call was “inactive”. For COc1ccc(CC(N)C(=O)NC2C(CO)OC(n3cnc4c(N(C)C)ncnc43)C2O)cc1.Cl.Cl (configuration not stated), the growth inhibition call was “inactive”. CO[C@@H]1CC[C@@H]2[C@H]1OCCN2C(=O)N(C)C was tested, and the growth inhibition call was “inactive”. With C[C@H](CO)N1C[C@H](C)[C@@H](CN(C)C(=O)Nc2ccc(C(F)(F)F)cc2)OCCCC[C@H](C)Oc2ccc(NS(=O)(=O)c3cn(C)cn3)cc2C1=O the growth inhibition call was “active”. For C[C@@H]1CN([C@H](C)CO)C(=O)c2cc(C#Cc3ccccc3F)cnc2O[C@H]1CN(C)C(=O)C1CCOCC1, the growth inhibition call was “inactive”. Cn1c(=O)c(F)c(Nc2ccc(I)cc2F)c2c(=O)n(C[C@@H](O)CO)cnc21 was tested, and the growth inhibition call was “inactive”. With C[C@@H]1CN([C@H](C)CO)C(=O)c2cc(NS(=O)(=O)c3ccc(F)cc3)ccc2O[C@@H](C)CCCCO[C@H]1CN(C)C(=O)Nc1ccccc1 the growth inhibition call was “inactive”. O=C(O)CN(CC(=O)O)Cc1cc2c(-c3ccccc3C(=O)O)c3cc(CN(CC(=O)O)CC(=O)O)c(=O)cc-3oc2cc1O was tested, and the growth inhibition call was “inactive”. For C[C@H](CO)N1C[C@H](C)[C@H](CN(C)Cc2ccccc2C(F)(F)F)OCc2ccccc2-c2ccccc2C1=O, the growth inhibition call was “inactive”. For C[C@H]1CN([C@@H](C)CO)C(=O)c2cc(Br)cnc2O[C@H]1CN(C)S(=O)(=O)c1ccccc1F, the growth inhibition call was “inactive”. O=C(NN=Cc1ccc([N+](=O)[O-])o1)c1ccc(O)cc1 was tested, and the growth inhibition call was “inactive”. With C[C@@H]1CN([C@@H](C)CO)C(=O)c2cccc(NC(=O)C3CCOCC3)c2O[C@@H]1CN(C)Cc1ccncc1 the growth inhibition call was “inactive”. With C[C@H]1N(c2cnn(C)c2)C(=O)COC12CCN(S(C)(=O)=O)CC2 the growth inhibition call was “inactive”.

Reference: the antibiotic and cytotoxicity screens of Wong et al. (2023)
